In all, about 10,000 compounds went through this assay and about 320 (3.2%) were called active. No stated cut-off is given here; in the data, active means CPE inhibition mostly above about 9.1% (no sharp cut-off); inactive means mostly below about 7.2%. This excerpt belongs to a sample that is enriched for actives.
Assay: Dengue virus cytopathic effect inhibitors, cell-based, CPE readout, HTS (AID 540333)
Details: Dengue virus CPE inhibition in host cells, at 20 µM; hits give high values

| SMILES | CPE inhibition |
| --- | --- |
| Cc1ccccc1-n1c(C)nnc1SCC(=O)NC1CCCc2ccccc21 (stereo not given) | 0.065% (inactive) |
| Cc1ccccc1OCC(=O)N1N=C(c2cccnc2)CC1(O)C(F)(F)F (stereo not given) | inactive |
| CCSc1nnc(CNC(=O)C23CC4CC(CC(C4)C2)C3)n1C1CCCCC1 | 5.44% (inactive) |
| Cc1nnc(SCc2cc(=O)oc3ccc4ccccc4c23)n1Cc1ccccc1 | inactive |
| CCN(CC)S(=O)(=O)c1ccc(C)c(NC(=S)NNC(=O)C2CC2)c1 | 0.73% (inactive) |
| COc1cc(/C=C(\C#N)C(=O)NC2CCCCC2C)ccc1OS(=O)(=O)c1ccc(C)cc1 (stereo not given) | inactive |
| CCOc1ccccc1NC(=S)NNS(=O)(=O)c1c(C)cc(C)cc1C | inactive |
| COc1cc(NC(=O)COC(=O)/C=C/c2ccc(Cl)cc2Cl)cc(OC)c1 | 8.61% (inactive) |
| CCOC(=O)[C@H]1[C@H]2COc3ccccc3[C@@H]2N2C(=O)c3ccc(C)cc3NC(=O)[C@@]12C | inactive |
| NC(=O)CC[C@H](NC(=O)OCc1ccccc1)C(=O)OCc1ccc(Cl)cc1 | 0.15% (inactive) |
| Cc1cc(C)cc(-n2c(C)cc(/C=C3\C(=N)N4N=C(CC(C)C)SC4=NC3=O)c2C)c1 | 15.1% (active) |
| CC(C)CN(CC(C)C)C(=O)CCCC(=O)N(CC(C)C)CC(C)C | inactive |
| O=C(NCc1ccccc1)C1=C[C@@H](C2CCCCC2)C[C@@H](OCCCCO)O1 | 2.12% (inactive) |
| O=C1c2cccc(OCC(=O)N3CCCc4ccccc43)c2CCN1Cc1ccccc1 | inactive |
| CCOC(=O)[C@H]1[C@H]2COc3ccccc3[C@@H]2N2C(=O)c3cc(C)ccc3NC(=O)[C@@]12C | 0.17% (inactive) |
| Cc1ccc(Cn2c(SCC(=O)N3CC(=O)Nc4ccccc43)nc3ccccc3c2=O)cc1 | 22.3% (active) |
| C/C(=N\NC(=O)c1ccccc1-n1cccc1)C1CC1 | 0.14% (inactive) |
| O=C1CN(C(=O)COC(=O)/C=C/c2ccc(OC(F)F)cc2)c2ccccc2N1 | inactive |
| COc1ccc(C(=O)OC(C)C(=O)Nc2cc(C(F)(F)F)ccc2Cl)c(OC)c1OC (stereo not given) | 2.02% (inactive) |
| COc1ccc(CC(=O)NNc2ncnc3c2cnn3-c2ccc(C)cc2)cc1OC | 2.76% (inactive) |
| CCOC(=O)c1sc(NC(=S)NC(=O)c2ccccc2)c(C(=O)OCC)c1C | 3.5% (inactive) |
| COc1ccc(CNC(=O)COC(=O)C2CCC(C(C)(C)C)CC2)cc1 (stereo not given) | 24.9% (active) |
| C[C@@]12C(=O)Nc3ccc(F)cc3C(=O)N1[C@H]1c3cc(Br)ccc3OC[C@@H]1[C@@H]2c1ccccc1 | 6.78% (inactive) |

| SMILES | CPE inhibition |
| --- | --- |
| Cc1ccc(CNC(=O)c2ccc3c(c2)S(=O)(=O)c2ccccc2C3=O)o1 | inactive |
| CCOC(=O)[C@H]1[C@H]2COc3ccc(Cl)cc3[C@@H]2N2C(=O)c3cc(C)ccc3NC(=O)[C@@]12C | 12.9% (active) |
| Cc1cc(-c2n[nH]c(=S)n2/N=C/c2cc([N+](=O)[O-])ccc2Cl)n[nH]1 | 10.9% (active) |
| COc1ccc(C2CC(=O)C3=C(C2)Nc2ccccc2NC3c2coc3ccccc3c2=O)cc1OC (stereo not given) | 51.7% (active) |
| C/C(=N\Nc1ncc(Cl)cc1Cl)c1ccc(S(=O)(=O)NCc2ccco2)cc1 | inactive |
| Cc1c(Cl)cccc1NC(=O)COC(=O)c1c2c(nc3ccccc13)CCN(Cc1ccccc1)C2 | 0.23% (inactive) |
| CC(=O)N1N=C(c2ccc(Br)cc2)OC1(C)CC(=O)Nc1ccccc1 (stereo not given) | 4.7% (inactive) |
| CC(C(=O)Nc1sc2c(c1C(=O)NCC1CCCO1)CCC2)N1C(=O)c2ccccc2C1=O (stereo not given) | inactive |
| CC(C)CC(=O)NC(c1ccccc1Cl)c1c(O)ccc2ccccc12 (stereo not given) | 69% (active) |
| NS(=O)(=O)c1ccc(CCNC(=O)c2cc(-c3ccccc3)nc3ccccc23)cc1 | inactive |
| COc1ccc(NC(=O)CN2C(=O)C(c3ccccc3)=NC23CCCCCC3)cc1OC | 0.935% (inactive) |
| COc1ccc(/C=N/OCC(=O)NC(c2ccccc2)c2ccccc2)cc1OC | 7.42% (inactive) |
| COC(=O)[C@@]12CCCCN1[C@H](c1ccc(-c3ccccc3)cc1)[C@H]1C(=O)N(C)C(=O)[C@H]12 | 3.82% (inactive) |
| Cc1cccc(N2CCN(C(=S)NCc3ccco3)CC2)c1C | 0.45% (inactive) |
| Cc1cccn2c(=O)c(/C=C(\C#N)C(=O)NCc3ccco3)c(N3CCCC(C)C3)nc12 (stereo not given) | 11.3% (active) |
| COC(=O)c1c(NC(=O)COC(=O)[C@@H](NS(=O)(=O)c2ccccc2)C(C)C)sc2c1CCC2 | 24% (active) |
| N#Cc1ccc(COC(=O)CSc2nnc(N)s2)cc1 | 0.615% (inactive) |
| COc1ccc(NC(=O)c2cc3c(s2)CCC(C)C3)cc1S(=O)(=O)N1CCOCC1 (stereo not given) | 16.7% (active) |
| CCOC(=O)[C@@H]1[C@H]2COc3ccccc3[C@H]2N2C(=O)N(c3cccc(Cl)c3)C(=O)[C@]12C | 0.045% (inactive) |
| CN(C(=O)CSc1nc(N)c2c3c(sc2n1)CSC(C)(C)C3)c1ccccc1 | 9.8% (inactive) |
| CCC(=O)N1N=C(c2ccc(C)o2)CC1c1ccc(Br)cc1 (stereo not given) | inactive |
| Cc1cccc(NC(=S)N2CCCCC2)c1 | 0.28% (inactive) |
| Cc1cc(C)nc(NS(=O)(=O)c2ccc(NC(=O)C3(c4ccccc4)CCCC3)cc2)n1 | inactive |

| SMILES | CPE inhibition |
| --- | --- |
| CCCS(=O)(=O)Nc1c(OC)ccc2c1c(C(=O)OCC)c(C)n2C | inactive |
| O=C(Nc1ccccc1)c1ccc(NCCc2ccccc2)c([N+](=O)[O-])c1 | 13.8% (active) |
| NS(=O)(=O)c1ccc(NC(=S)N2CCN(c3cccc(Cl)c3)CC2)cc1 | 1.62% (inactive) |
| Cc1ccc(C)c(NC(=O)COc2cccc3c2CCN(Cc2ccccc2)C3=O)c1 | 0.435% (inactive) |
| CCCCn1[nH]c(-c2ccccc2)cc1=O | inactive |
| CCCCNc1c(-c2ccc(-c3cccc(Cl)c3)cc2)nc2ccc(Cl)cn12 | 9.97% (active) |
| CCOC(=O)[C@H]1[C@H]2COc3ccc(OC)cc3[C@@H]2N2C(=O)c3ccc(F)cc3NC(=O)[C@@]12C | inactive |
| COC(=O)C1=C(C)N(Cc2ccccc2)C(=O)N[C@H]1c1cccc(F)c1 | 0.125% (inactive) |
| C[C@@]12C(=O)Nc3ccc(Br)cc3C(=O)N1[C@H]1c3cc(Cl)ccc3OC[C@@H]1[C@@H]2c1ccccc1 | 18.8% (active) |
| COC(=O)CN1C(=S)N(Cc2ccccc2)C(=O)C1CC(=O)Nc1ccc(OC)cc1 (stereo not given) | inactive |
| COc1ccc(Cl)cc1NC(=O)CNc1ccccc1F | 0.95% (inactive) |
| O=C(COC(=O)/C=C/c1ccc(OC(F)F)cc1)NCc1cccs1 | 0.315% (inactive) |
| C=CCOC(=O)C1=C[C@@H](c2ccc(C(F)(F)F)cc2)C[C@@H](OCCCCO)O1 | 0.15% (inactive) |
| O=C1c2ccccc2C(=O)N1CN(C(=O)COc1ccc(Cl)cc1Cl)c1cccc(F)c1 | 3.16% (inactive) |
| O=C(c1ccc(COc2ccc(Br)cc2)o1)N1N=C(C(F)F)CC1(O)C(F)F (stereo not given) | 2.42% (inactive) |
| COCCCNC(=S)NC1CCCCC1 | inactive |
| O=C(N/N=C/c1ccc(Sc2nc3ccccc3[nH]2)o1)c1ccncc1 | 1.17% (inactive) |
| Cc1ccc(C(=O)N/C(=C/c2ccco2)C(=O)NCCc2c[nH]c3ccccc23)cc1 | 0.17% (inactive) |
| CCN1C(=O)[C@@H]2[C@@H](c3ccc(-c4ccc(OC)cc4)cc3)N3CCC[C@@]3(C(=O)OC)[C@@H]2C1=O | 0.355% (inactive) |
| Cc1nc2ccccc2c(-c2ccccc2)c1CC(=O)O | 0.655% (inactive) |
| COc1ccccc1NC(=O)C1=C(C)NC2=C(C(=O)CC(c3ccc(OC)c(OC)c3)C2)C1c1coc2ccccc2c1=O (stereo not given) | 5.03% (inactive) |
| CNC(=S)N(CCc1ccc(OC)c(OC)c1)Cc1cc2c(C)cc(C)cc2[nH]c1=O | inactive |
| Cc1nc2ccc(C(=O)O)cc2nc1C | 0.025% (inactive) |

| SMILES | CPE inhibition |
| --- | --- |
| COc1cc(/C=C2\C(=O)N(c3ccccc3)N=C2C)ccc1Oc1ccc([N+](=O)[O-])cc1[N+](=O)[O-] | 12.3% (active) |
| Cc1ccc(CCNC(=O)CN(C)S(=O)(=O)c2cnc[nH]2)cc1 | inactive |
| Cc1cc(C)nc(N/N=C/C2=C(N3CCOCC3)C(=C/c3ccccc3)/CC2)n1 | 9.78% (active) |
| CCSc1ccc([C@@H]2[C@@H]3C(=O)N(C)C(=O)[C@@H]3[C@]3(C(=O)OC)CCCCN23)cc1 | inactive |
| COCCNC(=O)c1onc(CSc2cccc(OC)c2)c1C(=O)NCCOC | 0.425% (inactive) |
| O=C(NCCc1nc2ccccc2[nH]1)/C(=C/c1ccc2c(c1)OCO2)NC(=O)c1ccccc1 | inactive |
| Cc1ccc(CN2C(=O)C(CC(C)C)Nc3ncnc(N4CCN(c5ccccn5)CC4)c32)cc1 (stereo not given) | 2.52% (inactive) |
| O=C(O)c1cccc2c1C(=O)c1ccc(-c3ccc(F)cc3F)cc1S2(=O)=O | 1.88% (inactive) |
| O=C(CSc1nc2ccccc2[nH]1)Nc1ccc2c(c1)CCC2 | 2.09% (inactive) |
| Cc1ccc(-c2nnc3ccc(SCC(=O)N4CCCc5ccccc54)nn23)cc1 | inactive |
| Cc1ccc(SCCNC(=O)/C=C/c2cccc([N+](=O)[O-])c2)cc1 | 6.54% (inactive) |
| O=C(CSc1ccc(Cl)cc1)Nc1ccc(-c2nc3ccccc3[nH]2)cc1 | 1% (inactive) |
| Cc1ccc(S(=O)(=O)c2c(C(=O)c3ccccc3)cnc3cc4c(cc23)OCCO4)cc1 | 13.2% (active) |
| COc1nccnc1NS(=O)(=O)c1ccc(NC(=S)NC(=O)c2ccccc2)cc1 | inactive |
| CC(C)(C)OC(=O)NCC(=O)Oc1cc2oc(=O)cc(-c3ccccc3)c2cc1Cl | 24.3% (active) |
| COCCNC(=S)N/N=C(\C)c1ccccc1OC | 0.125% (inactive) |
| COc1cc(/C=C2/C(=O)NN(c3cccc(C)c3)C2=O)ccc1OC(=O)c1ccco1 | 8.68% (inactive) |
| O=Cc1ccc(OC2OCCOC2Oc2ccc(C=O)cc2)cc1 (stereo not given) | 15.4% (active) |
| COc1ccc(Nc2nc(-c3cccc([N+](=O)[O-])c3)nc3ccccc23)c(OC)c1 | 0.465% (inactive) |
| O=S(=O)(c1ccc2ccccc2c1)N1CCN(C(=S)Nc2ccc(F)cc2)CC1 | 26.1% (active) |
| CC1CCCN(c2ccc(C(=O)NCc3ccc4c(c3)OCO4)cc2[N+](=O)[O-])C1 (stereo not given) | 0.66% (inactive) |
